Hit rate of the full screen: of about 310,000 compounds, about 14,000 (4.5%) showed an effect of 50% or more. Effects have a minus sign here. The entries come from a sample that favours strong results as a whole.
What follows are compounds tested against human ether-à-go-go-related gene (hERG) potassium channel (human, UniProt Q12809) (assay: primary screen, population patch clamp on CHO cells stably expressing hERG; higher = less effect of the substance).
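Also: peak tail current of the secondary pulse compared with the same well before compound.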

human ether-à-go-go-related gene (hERG) potassium channel, sequence (Q12809 whole entry, looked up): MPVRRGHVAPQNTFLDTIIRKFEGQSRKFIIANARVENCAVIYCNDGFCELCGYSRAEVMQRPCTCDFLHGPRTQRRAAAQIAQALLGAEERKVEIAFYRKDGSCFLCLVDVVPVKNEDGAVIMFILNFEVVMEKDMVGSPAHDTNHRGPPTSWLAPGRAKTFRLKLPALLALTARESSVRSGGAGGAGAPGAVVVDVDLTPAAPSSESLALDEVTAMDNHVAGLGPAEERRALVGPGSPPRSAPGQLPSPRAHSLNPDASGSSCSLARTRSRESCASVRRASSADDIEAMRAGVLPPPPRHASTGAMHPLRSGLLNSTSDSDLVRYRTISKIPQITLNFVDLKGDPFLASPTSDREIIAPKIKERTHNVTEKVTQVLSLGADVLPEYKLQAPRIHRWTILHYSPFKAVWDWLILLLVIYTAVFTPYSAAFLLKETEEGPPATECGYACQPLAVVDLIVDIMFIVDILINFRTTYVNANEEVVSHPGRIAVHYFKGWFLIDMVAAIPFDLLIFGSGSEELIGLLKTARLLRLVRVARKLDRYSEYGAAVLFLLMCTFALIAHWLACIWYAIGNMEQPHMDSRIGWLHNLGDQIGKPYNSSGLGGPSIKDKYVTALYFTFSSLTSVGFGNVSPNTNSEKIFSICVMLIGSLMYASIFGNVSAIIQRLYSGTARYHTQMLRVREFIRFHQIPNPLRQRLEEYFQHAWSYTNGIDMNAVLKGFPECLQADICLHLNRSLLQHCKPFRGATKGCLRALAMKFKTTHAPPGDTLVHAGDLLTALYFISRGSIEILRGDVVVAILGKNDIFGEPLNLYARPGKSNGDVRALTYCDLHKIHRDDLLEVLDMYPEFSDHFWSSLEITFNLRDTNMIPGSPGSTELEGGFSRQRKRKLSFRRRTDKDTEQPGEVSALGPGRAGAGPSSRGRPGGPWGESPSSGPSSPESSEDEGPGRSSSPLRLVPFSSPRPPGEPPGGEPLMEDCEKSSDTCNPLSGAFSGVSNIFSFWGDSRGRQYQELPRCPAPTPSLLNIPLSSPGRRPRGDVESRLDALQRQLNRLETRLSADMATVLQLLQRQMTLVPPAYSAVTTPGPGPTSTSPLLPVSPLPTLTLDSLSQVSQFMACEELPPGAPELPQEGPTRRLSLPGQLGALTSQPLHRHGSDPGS

Point of comparison: CCN1CCN(c2ccc(S(=O)(=O)N3CCCCC3)cc2NC(=O)c2cccc(C)c2)CC1, “hERG current change (%, negative = inhibition) at 10uM” value -37.4%. Against it:
- CCc1cc2c(cc3c(=O)n(CC(=O)N4CCN(C)CC4)ncn32)s1 — higher, -14.3%
- CCOC(=O)c1ccccc1NC(=O)COC(=O)c1ccccc1C(=O)N(C)c1ccccc1 — higher, -23.5%
- CC(OC(=O)CN1C(=O)NC2(CCCC2)C1=O)C(=O)Nc1cccc(Cl)c1 (stereo not shown) — higher, -15.3%
- O=C(O)CC(CC(=O)Nc1ccc(-c2ccccc2)cc1)c1ccccc1 (stereo not shown) — higher, 9.93%
- Cc1cc(C(=O)N/N=C/c2sccc2C)no1 — higher, 17.2%
- S=C(NCCN1CCCCC1)Nc1ccc(Br)cc1 — lower, -69.1%
- S=C(NCCN1CCCCC1)Nc1ccccc1 — higher, 0.941%
- CN(C)CCCNC(=S)Nc1ccc(Br)cc1 — higher, -11.6%
- CCCCNC(=S)Nc1ccc(Cl)cc1 — higher, 3.01%
- CCCNC(=S)Nc1ccc(Br)cc1 — higher, 11.8%
- CCCCNC(=S)Nc1ccc(F)cc1 — higher, 20.6%
- CCCCNC(=S)Nc1ccc(C(F)(F)F)cc1 — lower, -52.8%
- CCN(CC)CCCNC(=S)Nc1ccc(Br)cc1 — lower, -53.2%
- S=C(NCCN1CCOCC1)Nc1ccc(Br)cc1 — higher, 5.71%
- O=C(NCCN1CCCCC1)Nc1ccc(Cl)cc1 — higher, -33.7%
- O=C(NCCN1CCCCC1)Nc1ccc(Br)cc1 — lower, -52.4%
- Cc1ccc(NC(=O)NCCN2CCCCC2)cc1 — higher, -11%
- COc1ccccc1CNC(=O)C1CCC(=O)N(CCCc2ccccc2)C1 (stereo not shown) — higher, -9.31%
- CC(C)c1cc(CNC(=O)CC2C(=O)NCCN2CC2CCCCC2)on1 (stereo not shown) — higher, 11.2%
- Cc1ccc(NC(=O)NCCN2CCCCC2)cc1Cl — lower, -51.7%
- Cc1ccc(NC(=O)NCCN2CCCCC2)cc1C — higher, -15.8%
- O=C(NCCN1CCCCC1)Nc1ccc(F)c(Cl)c1 — higher, -33.9%
- COc1ccc(S(=O)(=O)N2CCN(C(=O)[C@H](Cc3ccccc3)NC(=O)c3ccco3)CC2)cc1 — higher, -28.6%
- CC1CN(CCOc2ccc(F)cc2)CC(C)O1.O=C(O)C(=O)O (stereo not shown) — higher, 6.81%
- CC1CN(CCOc2ccc(Cl)c(Cl)c2)CC(C)O1.O=C(O)C(=O)O (stereo not shown) — higher, -5.18%
- CCCOc1ccc(OCCN2CCCC(C)C2)cc1.O=C(O)C(=O)O (stereo not shown) — lower, -52.2%
- CC1CC(C)CN(CCOc2ccc(Br)cc2)C1.O=C(O)C(=O)O (stereo not shown) — lower, -60.3%
- CC1CCCN(CCOc2ccc(Br)cc2)C1 (stereo not shown) — lower, -51.3%
- Brc1ccc(OCCN2CCOCC2)cc1 — higher, 4.54%
- COc1ccc(OCCCN2CCCC(C)C2)cc1 (stereo not shown) — higher, -32%
- O=C(CSc1nc2ccccc2n1CC(=O)N1CCCC1)Nc1ccc2c(c1)OCO2 — lower, -37.7%
- CC(=O)Nc1c(C)nn(C(C)=O)c1C — higher, 16.4%
- CC(=O)N(C(C)=O)c1nc2nc(C)cc(C)n2n1 — lower, -42.3%
- COc1cccc(NC(=O)NCCc2ccc(Cl)cc2)c1 — higher, 9.47%
- CCOC(=O)NNc1ccccc1 — higher, 6.88%
- Cc1ccc(-c2csc3nc4ccc(C(=O)NCCO)cc4c(=O)n23)cc1 — higher, 12.1%
- CC(C)(C)c1ccc(OCCC(=O)OCC(=O)Nc2cccnc2Cl)cc1 — higher, -2.33%
- COc1cc2c(cc1OC)C(c1cccs1)N(C(=O)c1ccncc1)CC2 (stereo not shown) — lower, -66.8%
- COc1cc2c(cc1OC)C(c1cccs1)N(C(=O)c1cccnc1)CC2 (stereo not shown) — lower, -54.9%
- COc1ccc(C2c3cc(OC)c(OC)cc3CCN2C(=O)c2ccccc2)cc1OC (stereo not shown) — higher, 2.95%
- COc1cc2c(cc1OC)C(c1cccs1)N(C(=S)NC(C)C)CC2 (stereo not shown) — lower, -40%
- COc1cc2c(cc1OC)C(c1ccccc1)N(C(=O)c1ccccc1)CC2 (stereo not shown) — higher, -13.1%
- COc1cc2c(cc1OC)C(c1cccs1)N(C(=O)C(C)C)CC2 (stereo not shown) — higher, -19.2%
- Cc1cc2ccccc2c(=O)n1CC(=O)NCCC1=CCCCC1 — higher, 8.01%
- Cc1c(C#N)c(NC(=O)CCl)n(Cc2ccccc2)c1C — higher, 31.1%
- CC(C)n1c(SCc2ccc(Cl)cc2)nc2c1c(=O)[nH]c(=O)n2C — higher, 18.5%
- Cc1ccc(OP(=O)(NC(C)c2ccccc2)Oc2ccc(C)cc2)cc1 (stereo not shown) — higher, 17.6%
- C=CCN(CC=C)S(=O)(=O)c1ccc(NC(=S)NC(=O)/C=C/c2cccc3ccccc23)cc1 — higher, 1.52%
- O=C(Cc1ccc(Br)cc1)N1CCN(C(=O)c2ccccc2)CC1 — higher, -30.1%
- CCOc1ccc(/C=C/[N+](=O)[O-])c2ccccc12 — higher, -8.67%
- CCN1CCN(c2ccc(S(=O)(=O)N3CCCCC3)cc2NC(=O)/C=C/c2cc(OC)ccc2OC)CC1 — lower, -52.7%
- CCN1CCN(c2ccc(S(=O)(=O)N3CCCCC3)cc2NC(=O)/C=C/c2ccc(OC)c(OC)c2)CC1 — higher, -31.4%
- CCN1CCN(c2ccc(S(=O)(=O)N3CCCCC3)cc2NC(=O)/C=C/c2ccc(OC(F)F)cc2)CC1 — lower, -50.2%
- CCN1CCN(c2ccc(S(=O)(=O)N3CCCCC3)cc2NC(=O)c2cccc(C(F)(F)F)c2)CC1 — lower, -46.7%
- CCN1CCN(c2ccc(S(=O)(=O)N3CCCCC3)cc2NC(=O)c2ccccc2)CC1 — lower, -46%
- CCN1CCN(c2ccc(S(=O)(=O)N3CCOCC3)cc2NC(=O)c2ccc(C(F)(F)F)cc2)CC1 — lower, -44.2%
- CCN1CCN(c2ccc(S(=O)(=O)N3CCCCC3)cc2NC(=O)c2cccc(F)c2)CC1 — higher, -34.6%
- CCN1CCN(c2ccc(S(=O)(=O)N3CCCCC3)cc2NC(=O)c2ccc(OC(F)F)cc2)CC1 — lower, -57.2%
- CCN1CCN(c2ccc(S(=O)(=O)N3CCCCC3)cc2NC(=O)c2ccc(F)cc2)CC1 — lower, -56.5%
- CN1CCN(c2ccc(S(=O)(=O)N3CCCCC3)cc2NC(=O)/C=C/c2ccc(OC(F)F)cc2)CC1 — lower, -39.2%
- CCN1CCN(c2ccc(S(=O)(=O)N3CCCCC3)cc2NC(=O)/C=C/c2cccc(OC)c2OC)CC1 — higher, -18.9%
- CCN1CCN(c2ccc(S(=O)(=O)N3CCOCC3)cc2NC(=O)/C=C/c2ccc(OC)cc2OC)CC1 — higher, -17.2%
- O=C(Nc1ccc2c(c1)OCO2)c1ccc(COc2ccc3c(c2)CCC3)o1 — higher, 5.22%
- CCN(Cc1ccccc1)C(=O)COC(=O)c1c(C)nsc1NC — higher, -6.97%
- CCOCCCNC(=O)c1cc(Nc2ccc(OC)cc2OC)nc2ccccc12 — higher, -7.58%
- COc1ccc(N2C(=O)CCC(C(=O)Nc3ccccn3)C2c2ccc(OC)c(OC)c2)cc1 (stereo not shown) — higher, 8.15%
- Cc1ccc(-n2c(C)c(C)c3c(NCCN(C)C)ncnc32)cc1 — higher, -36.3%
- COC(=O)c1ccc(C)c(NC(=O)CN2C(=O)c3ccccc3S2(=O)=O)c1 — higher, 6.46%
- Cc1ccc(CNC(=S)Nc2ccc(C)c([N+](=O)[O-])c2)cc1 — higher, 17.5%
- CN(CC(=O)Nc1ccc(S(=O)(=O)N2CCCC2)cc1)Cc1c(F)cccc1Cl — higher, -7.41%
- O=C(COc1ccc(-n2cnnn2)cc1)Nc1cccc(Cl)c1Cl — higher, 16.8%
- CC(=O)Nc1ccc(NC(=O)c2cc([N+](=O)[O-])cc([N+](=O)[O-])c2)cc1 — higher, 22.5%
- CCN1CCN(c2ccc(S(=O)(=O)N3CCCCC3)cc2NC(=O)c2cccc(Cl)c2)CC1 — higher, -34.6%
- CCN1CCN(c2ccc(S(=O)(=O)N3CCCCC3)cc2NC(=O)c2cccc(NC(C)=O)c2)CC1 — lower, -71.3%
- CC1(C)CC(=O)c2cc(N=C/C(C(=O)c3ccccc3)=C(\O)c3ccccc3)c(=O)oc2C1 — higher, 17.6%
- N#Cc1ccc(C2=CC(=O)C[C@H](c3ccc4c(c3)OCO4)C2)cc1 — lower, -70%
- N#Cc1ccc(C2=CC(=O)C[C@H](c3ccc(F)cc3)C2)cc1 — lower, -72.1%
- O=C1C=C(c2ccc3c(c2)OCO3)C[C@@H](c2ccc3c(c2)OCO3)C1 — higher, 10.9%
- Cc1ccc(C2=CC(=O)C[C@H](c3ccc(F)cc3)C2)cc1 — higher, 19.4%
- COc1ccc([C@H]2CC(=O)C=C(c3ccc(OC)nc3)C2)cc1 — higher, 14.2%
- COc1ccc(C2=CC(=O)C[C@H](c3ccc(Cl)cc3)C2)cn1 — higher, -12.4%
- O=C1C=C(c2ccc3ncccc3c2)C[C@@H](c2ccc(F)cc2)C1 — lower, -62.5%
- COc1ccc([C@H]2CC(=O)C=C(c3ccc4ncccc4c3)C2)cc1 — higher, -3.25%
- O=C1C=C(c2ccc(-c3ccccc3)cc2)C[C@@H](c2ccc(F)cc2)C1 — higher, 6.67%
- O=C1C=C(c2ccc(-c3ccccc3)cc2)C[C@@H](c2ccc3c(c2)OCO3)C1 — higher, 7.88%
- COc1ccc(C2=CC(=O)CC(c3ccc(F)cc3)C2)cn1 (stereo not shown) — lower, -61.1%
- O=C1C=C(c2ccc3ncccc3c2)C[C@@H](c2ccc(Cl)cc2)C1 — higher, -3.34%

Source: article PMC4336329 (PLoS ONE, 2015)
